Measurements from PubChem BioAssay (EPA / NIEHS).
Results filed as inconclusive are left out. Active and inactive are the calls of the source. The calls were made as follows, unless noted: active = hit-call score of the fitted dose curve at least 0.9, where 1 is the maximum; inconclusive = response in the unintended direction; inactive = score below 0.9.

What was measured:
[1] = TOX21_p53_BLA_p2_viability: Viability Assessment in the Tox21 HCT-116 p53 Agonism Beta-lactamase Assay, Phase 2 (AID 2283591);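 also: compound exposure lasted 16 h at 37 °C; actives lower the ATP signal meaning cytotoxicity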
Method in brief: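 HCT-116 p53-bla cells (4000/well) rested 5 h at 37C, then received compounds in DMSO (217-fold dilution) for 16 h at 37C, 5% CO2. After the CCF4 read, CellTiter-Glo was added; ATP luminescence was read after 30 min at room temperature.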

[2] = biological target: Cellular tumor antigen p53 (Homo sapiens) (UniProt P04637); test: TOX21_p53_BLA_p2_ratio: Tox21 HCT-116 p53 Agonism Beta-lactamase Assay, Ratio, Phase 2 (AID 2283592)
Method in brief: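 DMSO-normalized, positive-direction endpoint derived from the 460 nm/530 nm FRET ratio in HCT116 p53 beta-lactamase reporter cells exposed 16 h at 37C and loaded with CCF4-AM for 2 h.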

[3] = biological target: Cellular tumor antigen p53 (Homo sapiens) (UniProt P04637); test: TOX21_p53_BLA_p3_ratio: Tox21 HCT-116 p53 Agonism Beta-lactamase Assay, Ratio, Phase 3 (AID 2283596)
Method in brief: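 Cells were seeded at 4000/well, rested 5 h at 37C, then dosed with DMSO compound solutions (217-fold dilution) for 16 h. CCF4-AM substrate was loaded for 2 h at room temperature, and the 460/530 nm emission ratio was fitted for gain of signal versus DMSO.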

[4] = TOX21_p53_BLA_p4_viability: Viability Assessment in the Tox21 HCT-116 p53 Agonism Beta-lactamase Assay, Phase 4 (AID 2283597);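 also: hits lower the luminescence signal meaning cytotoxicity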
Method in brief: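 In this multiplexed secondary endpoint, HCT116 cells (4000 per well, compound at 5 h, 16 h treatment) received CellTiter-Glo after the beta-lactamase read. Luminescence after 30 min RT reflects ATP, and falling signal marks cytotoxicity.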

[5] = TOX21_p53_BLA_p5_viability: Viability Assessment in the Tox21 HCT-116 p53 Agonism Beta-lactamase Assay, Phase 5 (AID 2283600)
Method in brief: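 Here cell health was gauged by ATP levels in wells holding 4000 cells, each treated 16 h with DMSO-delivered compounds at 217-fold dilution; reduced luminescence marked toxicity.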

[6] = biological target: Cellular tumor antigen p53 (Homo sapiens) (UniProt P04637); test: TOX21_p53_BLA_p4_ratio: Tox21 HCT-116 p53 Agonism Beta-lactamase Assay, Ratio, Phase 4 (AID 2283601)
Method in brief: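 HCT116 cells carrying an inducible beta-lactamase reporter were plated at 4000 cells/well, rested 5 h, then exposed to compounds in DMSO (217-fold dilution) for 16 h at 37C. CCF4-AM substrate was loaded 2 h at room temperature; 460/530 nm emission ratio scored gain-of-signal versus DMSO.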

[7] = biological target: Cellular tumor antigen p53 (Homo sapiens) (UniProt P04637); test: TOX21_p53_BLA_p5_ratio: Tox21 HCT-116 p53 Agonism Beta-lactamase Assay, Ratio, Phase 5 (AID 2283599)
Method in brief: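 HCT-116 cells carrying a p53-inducible beta-lactamase reporter were seeded at 4000 cells/well and dosed after 5 h with compound in DMSO (217-fold dilution). After 16 h at 37C, CCF4-AM substrate was added for 2 h, and the 460/530 nm emission ratio was scored as gain-of-signal versus DMSO.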

[8] = CCTE_Harrill_HTTr_Viability_MCF7: CCTE's 6-hour Cell Viability Assessment for the High-Throughput Transcriptomics (HTTr) Platform, in MCF-7 cells cultured in DMEM + 10% fetal bovine serum, Harrill Lab (AID 2284010; active = hit-call score of the fitted dose curve at least 0.9, where 1 is the maximum; inactive = score below 0.9)
Method in brief: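 Read-out is propidium iodide gain of signal by high-content imaging, reflecting membrane integrity loss. Measurements are taken 6 h after dosing, eight concentrations per chemical, with DMSO serving as baseline for bidirectional curve fitting.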

Measured: AC50

Cellular tumor antigen p53 (Homo sapiens), sequence (P04637 whole entry, looked up): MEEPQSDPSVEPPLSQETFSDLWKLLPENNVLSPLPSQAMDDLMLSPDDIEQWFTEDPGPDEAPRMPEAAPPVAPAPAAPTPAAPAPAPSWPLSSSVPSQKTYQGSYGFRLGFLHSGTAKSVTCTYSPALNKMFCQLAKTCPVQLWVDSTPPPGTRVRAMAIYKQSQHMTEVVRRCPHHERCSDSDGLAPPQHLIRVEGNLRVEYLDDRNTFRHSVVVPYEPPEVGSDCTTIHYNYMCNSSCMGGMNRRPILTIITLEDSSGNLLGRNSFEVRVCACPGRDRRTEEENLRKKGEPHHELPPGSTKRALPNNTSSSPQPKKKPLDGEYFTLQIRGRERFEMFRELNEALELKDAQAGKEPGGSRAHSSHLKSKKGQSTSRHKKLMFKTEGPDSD

CCCCC(=O)O[C@]1(C(=O)CO)[C@H](C)C[C@H]2[C@@H]3CCC4=CC(=O)C=C[C@]4(C)[C@@]3(F)[C@@H](O)C[C@@]21C
inactive: [1] | [2] | [3] | [4] | [5] | [6]

CC1CCc2c(N3CCC(O)CC3)c(F)cc3c(=O)c(C(=O)O)cn1c23 (stereo not given)
inactive: [1] | [2] | [3] | [4] | [6]

Nc1ccc(S(=O)(=O)Nc2ccnn2-c2ccccc2)cc1
inactive: [1] | [2] | [3] | [4] | [6]

CCCCC(=O)O[C@H]1CC[C@H]2[C@@H]3CCc4cc(O)ccc4[C@H]3CC[C@]12C
inactive: [1] | [2] | [3] | [4] | [6]

C=C(C)C(=O)OCCC[Si](Cl)(Cl)Cl
inactive: [1] | [2] | [3] | [4] | [5] | [6]

CC1CC(C)C(=O)C1=O (stereo not given)
inactive: [1] | [2] | [3] | [7]

O=C(O)c1ccc(OCCn2ccnc2)cc1
inactive: [1] | [2] | [3] | [4] | [5] | [6]

CN[C@H](CC(C)C)C(=O)N[C@H]1C(=O)N[C@@H](CC(N)=O)C(=O)N[C@H]2C(=O)N[C@H]3C(=O)N[C@H](C(=O)N[C@H](C(=O)O)c4cc(O)cc(O)c4-c4cc3ccc4O)[C@H](O)c3ccc(c(Cl)c3)Oc3cc2cc(c3O[C@@H]2O[C@H](CO)[C@@H](O)[C@H](O)[C@H]2O[C@H]2C[C@](C)(N)[C@H](O)[C@H](C)O2)Oc2ccc(cc2Cl)[C@H]1O
inactive: [1] | [2] | [3] | [4] | [5] | [6]

C1CCC2OC2C1 (stereo not given)
inactive: [1] | [2] | [3] | [4] | [5] | [6]

CC[N+](CC)(CC)CCC(O)(c1ccccc1)C1CCCCC1 (stereo not given)
inactive: [1] | [2] | [3] | [4] | [5] | [6]

C[C@@H]1O[C@@H](OC[C@H]2O[C@@H](Oc3c(-c4ccc(OCCO)c(OCCO)c4)oc4cc(OCCO)cc(O)c4c3=O)[C@H](O)[C@@H](O)[C@@H]2O)[C@H](O)[C@H](O)[C@H]1O
inactive: [1] | [2] | [3] | [4] | [6]

CCCCCCCCCCCCCCCC(=O)OC[C@@H](COP(=O)([O-])OCC[N+](C)(C)C)OC(=O)CCCCCCCCCCCCCCC
inactive: [1] | [2] | [3] | [4] | [6]

CNC(=O)OCc1cccc(COC(=O)NC)n1
inactive: [1] | [2] | [3] | [7] | [5]

O=S(=O)(O)CCO
inactive: [1] | [2] | [3] | [4] | [5] | [6]

O=c1[nH]c2cc(C(F)(F)F)c(N3CCOCC3)cc2n(CP(=O)(O)O)c1=O
inactive: [1] | [2] | [3] | [4] | [6]

NC(CSCC(=O)O)C(=O)O (stereo not given)
inactive: [1] | [2] | [3] | [7] | [5]

CC(CCc1ccccc1)NCC(O)c1ccc(O)c(C(N)=O)c1 (stereo not given)
inactive: [1] | [2] | [3] | [4] | [5] | [6] | [8]

Cc1ccc([N+](=O)[O-])cc1Cl
inactive: [1] | [2] | [3] | [4] | [5] | [6]

COc1ccc(C(=O)c2ccc(OC)cc2O)c(O)c1
inactive: [1] | [2] | [3] | [4] | [6]

CCC1OCC(COc2ccc(Oc3ccccc3)cc2)O1 (stereo not given)
inactive: [1] | [2] | [3] | [7] | [5] | [6]

CCCCCCCCCCCCCCCCCCOCC(O)CO (stereo not given)
inactive: [1] | [2] | [3] | [7] | [5] | [6]

Cc1c(NC(=O)c2cccnc2)c(=O)n(-c2ccccc2)n1C
inactive: [1] | [2] | [3] | [7] | [5]

CC1=C(/C=C/C(C)=C/C=C/C(C)=C/C=C/C=C(C)/C=C/C=C(C)/C=C/C2=C(C)CCCC2(C)C)C(C)(C)CCC1
inactive: [1] | [2] | [3] | [7] | [5] | [6]

CCCNC(C)C(=O)Nc1c(C)csc1C(=O)OC (stereo not given)
inactive: [1] | [2] | [3] | [7] | [5]

CC(=O)N[C@@H](CC(C)C)C(=O)O
inactive: [1] | [2] | [3] | [7] | [5] | [6]

CCC(=O)OC
active: [2] 82.7 µM
inactive: [1] | [3] | [7] | [5] | [6]

O=C(O)c1cc(O)c2c(c1)[C@H]([C@H]1c3cc(C(=O)O)cc(O)c3C(=O)c3c(O[C@@H]4O[C@H](CO)[C@@H](O)[C@H](O)[C@H]4O)cccc31)c1cccc(O[C@@H]3O[C@H](CO)[C@@H](O)[C@H](O)[C@H]3O)c1C2=O
inactive: [1] | [2] | [3] | [7] | [5] | [6]

CC1CCc2cc(F)cc3c(=O)c(C(=O)O)cn1c23 (stereo not given)
inactive: [1] | [2] | [3] | [7] | [5] | [6]

OCCN1CCN(CCO)CC1
inactive: [1] | [2] | [3] | [7] | [5] | [6]

CC(=O)Oc1cccc(C)c1
inactive: [1] | [2] | [3] | [7] | [5] | [6]

CC1CCC(NC(=O)N(CCCl)N=O)CC1 (stereo not given)
inactive: [1] | [2] | [3] | [7] | [5] | [6]

O=[N+]([O-])c1ccccc1Nc1ccccc1
inactive: [1] | [2] | [3] | [7] | [5] | [6]
